Among the data in paper PMC12864922, “TDP-43 directly inhibits mRNA accumulation in neurites through modulation of mRNA stability” are binding signal values, retold here.

The full ranking holds about 9,900 sequences; the median of “r (bound/input frequency ratio)” is about 0.7, and the highest 2% start at about 6.5. Many of the other results were omitted from the sample, so the highest values are more common in it than they were.

The chains are these.
B1: ENSMUSG00000004113.292|Cacna1b (ssRNA)
RNA: GGGAGUUCUACAGUCCGACGAUCGCUUCGAUAUCCGCAUGCUACAGUGUGCACAGAUAGCUGGGAGGCCACGAGAGAAAGGUUGCACACAGACAGGCAGGCACUCCUUGGUGUGGUCUCUCUGUUUUGAAACUUCUGAUGACUUCUUGGUGGCUUGUUGUCUUCUACCCCAUGUUUCUCACAGGAUCUGUGUGUGUGUGUGUGUGUGUGUGUGUGUGUGUGUGUGUGUGUGUUAGCAUGUGUGUAUUAGCGUGUGUGAGUGUGUGAGCAUGCACGAGUCAUAGGAGAUGCAGGUGUAUGUGUGCUCUUGCGGUCGCACUAGUGUGGAAUUCUCGGGUGUCAAGG
B2: ENSMUSG00000004113.294|Cacna1b (ssRNA)
RNA: GGGAGUUCUACAGUCCGACGAUCGCUUCGAUAUCCGCAUGCUAAUAGCUGGGAGGCCACGAGAGAAAGGUUGCACACAGACAGGCAGGCACUCCUUGGUGUGGUCUCUCUGUUUUGAAACUUCUGAUGACUUCUUGGUGGCUUGUUGUCUUCUACCCCAUGUUUCUCACAGGAUCUGUGUGUGUGUGUGUGUGUGUGUGUGUGUGUGUGUGUGUGUGUGUUAGCAUGUGUGUAUUAGCGUGUGUGAGUGUGUGAGCAUGCACGAGUCAUAGGAGAUGCAGGUGUAUGUGUGUGGUGUGCAUAUCUCUUGCGGUCGCACUAGUGUGGAAUUCUCGGGUGUCAAGG
B3: ENSMUSG00000004113.293|Cacna1b (ssRNA)
RNA: GGGAGUUCUACAGUCCGACGAUCGCUUCGAUAUCCGCAUGCUAGCACAGAUAGCUGGGAGGCCACGAGAGAAAGGUUGCACACAGACAGGCAGGCACUCCUUGGUGUGGUCUCUCUGUUUUGAAACUUCUGAUGACUUCUUGGUGGCUUGUUGUCUUCUACCCCAUGUUUCUCACAGGAUCUGUGUGUGUGUGUGUGUGUGUGUGUGUGUGUGUGUGUGUGUGUGUUAGCAUGUGUGUAUUAGCGUGUGUGAGUGUGUGAGCAUGCACGAGUCAUAGGAGAUGCAGGUGUAUGUGUGUGGUGUCUCUUGCGGUCGCACUAGUGUGGAAUUCUCGGGUGUCAAGG
B4: ENSMUSG00000004113.295|Cacna1b (ssRNA)
RNA: GGGAGUUCUACAGUCCGACGAUCGCUUCGAUAUCCGCAUGCUAGGGAGGCCACGAGAGAAAGGUUGCACACAGACAGGCAGGCACUCCUUGGUGUGGUCUCUCUGUUUUGAAACUUCUGAUGACUUCUUGGUGGCUUGUUGUCUUCUACCCCAUGUUUCUCACAGGAUCUGUGUGUGUGUGUGUGUGUGUGUGUGUGUGUGUGUGUGUGUGUGUUAGCAUGUGUGUAUUAGCGUGUGUGAGUGUGUGAGCAUGCACGAGUCAUAGGAGAUGCAGGUGUAUGUGUGUGGUGUGCAUAUGUGUAUCUCUUGCGGUCGCACUAGUGUGGAAUUCUCGGGUGUCAAGG
B5: ENSMUSG00000004113.305|Cacna1b (ssRNA)
RNA: GGGAGUUCUACAGUCCGACGAUCGCUUCGAUAUCCGCAUGCUAUGUUUUGAAACUUCUGAUGACUUCUUGGUGGCUUGUUGUCUUCUACCCCAUGUUUCUCACAGGAUCUGUGUGUGUGUGUGUGUGUGUGUGUGUGUGUGUGUGUGUGUGUGUUAGCAUGUGUGUAUUAGCGUGUGUGAGUGUGUGAGCAUGCACGAGUCAUAGGAGAUGCAGGUGUAUGUGUGUGGUGUGCAUAUGUGUAUGUGUGUGUGUGUGUGUGUGUGUGUAGGUGUGUUCAGCAAGUGGCUAUUGUCAACCAUAGGCUCUUGCGGUCGCACUAGUGUGGAAUUCUCGGGUGUCAAGG
B6: ENSMUSG00000004113.303|Cacna1b (ssRNA)
RNA: GGGAGUUCUACAGUCCGACGAUCGCUUCGAUAUCCGCAUGCUAGUGUGGUCUCUCUGUUUUGAAACUUCUGAUGACUUCUUGGUGGCUUGUUGUCUUCUACCCCAUGUUUCUCACAGGAUCUGUGUGUGUGUGUGUGUGUGUGUGUGUGUGUGUGUGUGUGUGUGUUAGCAUGUGUGUAUUAGCGUGUGUGAGUGUGUGAGCAUGCACGAGUCAUAGGAGAUGCAGGUGUAUGUGUGUGGUGUGCAUAUGUGUAUGUGUGUGUGUGUGUGUGUGUGUGUAGGUGUGUUCAGCAAGUGGCUAUUCUCUUGCGGUCGCACUAGUGUGGAAUUCUCGGGUGUCAAGG
B7: ENSMUSG00000004113.302|Cacna1b (ssRNA)
RNA: GGGAGUUCUACAGUCCGACGAUCGCUUCGAUAUCCGCAUGCUAUCCUUGGUGUGGUCUCUCUGUUUUGAAACUUCUGAUGACUUCUUGGUGGCUUGUUGUCUUCUACCCCAUGUUUCUCACAGGAUCUGUGUGUGUGUGUGUGUGUGUGUGUGUGUGUGUGUGUGUGUGUGUUAGCAUGUGUGUAUUAGCGUGUGUGAGUGUGUGAGCAUGCACGAGUCAUAGGAGAUGCAGGUGUAUGUGUGUGGUGUGCAUAUGUGUAUGUGUGUGUGUGUGUGUGUGUGUGUAGGUGUGUUCAGCAAGUGCUCUUGCGGUCGCACUAGUGUGGAAUUCUCGGGUGUCAAGG
B8: ENSMUSG00000004113.291|Cacna1b (ssRNA)
RNA: GGGAGUUCUACAGUCCGACGAUCGCUUCGAUAUCCGCAUGCUAGGUGUUCAGUGUGCACAGAUAGCUGGGAGGCCACGAGAGAAAGGUUGCACACAGACAGGCAGGCACUCCUUGGUGUGGUCUCUCUGUUUUGAAACUUCUGAUGACUUCUUGGUGGCUUGUUGUCUUCUACCCCAUGUUUCUCACAGGAUCUGUGUGUGUGUGUGUGUGUGUGUGUGUGUGUGUGUGUGUGUGUGUUAGCAUGUGUGUAUUAGCGUGUGUGAGUGUGUGAGCAUGCACGAGUCAUAGGAGAUGCAGGUGUACUCUUGCGGUCGCACUAGUGUGGAAUUCUCGGGUGUCAAGG
B9: ENSMUSG00000004113.290|Cacna1b (ssRNA)
RNA: GGGAGUUCUACAGUCCGACGAUCGCUUCGAUAUCCGCAUGCUACAGGAAGGUGUUCAGUGUGCACAGAUAGCUGGGAGGCCACGAGAGAAAGGUUGCACACAGACAGGCAGGCACUCCUUGGUGUGGUCUCUCUGUUUUGAAACUUCUGAUGACUUCUUGGUGGCUUGUUGUCUUCUACCCCAUGUUUCUCACAGGAUCUGUGUGUGUGUGUGUGUGUGUGUGUGUGUGUGUGUGUGUGUGUGUUAGCAUGUGUGUAUUAGCGUGUGUGAGUGUGUGAGCAUGCACGAGUCAUAGGAGAUGCACUCUUGCGGUCGCACUAGUGUGGAAUUCUCGGGUGUCAAGG

This assay deals with TDP-43 (Homo sapiens, UniProt Q13148 1-414). As to the kind of experiment: RNA Bind-n-Seq with designed 260-mer pool; 25 mM Tris-HCl, 150 mM KCl, 3 mM MgCl2, BSA (printed 500 mg/mL), 20 units/mL SUPERase IN; pH not stated; 500 nM RNA pool, 1 h, 4 C; TDP-43 5, 50, 500 nM; high values mean tight binding. The following applies: protein: recombinant; tags: SBP (GST cleaved off with PreScission; pGEX-GST-SBP). In short, it runs like this: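 Binding (R) is the ratio of each oligo's mapped-read-normalized abundance in the bound fraction to its abundance in the input. To obtain it, SBP-tagged recombinant TDP-43 (5, 50 or 500 nM) on streptavidin beads was incubated with 500 nM of an in vitro-transcribed 260-nt 3′ UTR oligo pool for 1 h at 4 °C in 25 mM Tris-HCl, 150 mM KCl, 3 mM MgCl2, BSA and SUPERase IN. The RNA retained after washing was released with biotin, then reverse transcribed, amplified by PCR and sequenced.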
TDP-43, sequence (Q13148 whole entry): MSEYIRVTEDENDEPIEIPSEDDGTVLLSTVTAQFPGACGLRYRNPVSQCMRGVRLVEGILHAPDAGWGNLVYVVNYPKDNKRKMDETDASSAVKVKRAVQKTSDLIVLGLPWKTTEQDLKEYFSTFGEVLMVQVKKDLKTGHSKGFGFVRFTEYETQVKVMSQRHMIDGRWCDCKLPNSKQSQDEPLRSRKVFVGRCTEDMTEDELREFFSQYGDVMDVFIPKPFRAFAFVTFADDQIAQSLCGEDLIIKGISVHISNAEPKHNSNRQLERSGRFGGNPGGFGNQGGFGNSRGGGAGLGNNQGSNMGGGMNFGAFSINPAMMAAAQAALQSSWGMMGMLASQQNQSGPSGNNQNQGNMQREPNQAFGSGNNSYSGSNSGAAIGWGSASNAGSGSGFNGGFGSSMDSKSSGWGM
For the molecule B1, the binding signal is 6.93 R (bound/input frequency ratio). As to B2, the binding signal was 6.88 R (bound/input frequency ratio). B3: the binding signal is 5.22 R (bound/input frequency ratio).

For the molecule B4, the binding signal is 5.7 R (bound/input frequency ratio).

Regarding B5, the binding signal was 4.07 R (bound/input frequency ratio). The result for B6 reads 5.04 R (bound/input frequency ratio); that for B7, 8.59 R (bound/input frequency ratio). Take B8: the binding signal was 5.2 R (bound/input frequency ratio). For B9, the binding signal is 5.7 R (bound/input frequency ratio).
